The results in this text go back to PubChem BioAssay (NCI).

Molecules are shown by their SMILES. Compounds without any hit were thinned out: in the full panel of roughly 83,000, 20% have a hit.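 For each line, cells grew in 96-well plates with the test compound present at a single concentration for 48 hours.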 Unmarked numbers belong to inactive results. Activity calls are given as the source filed them. How the source made its calls: active means growth percent below 10; inactive means the rest.

Assay in all cases: NCI-60 one-dose screen, 48 h (100 = growth as untreated, 0 = no growth, -100 = all killed)
What all share (conditions): 10 µM unless noted

In experiment [1] the test system is T-47D breast.
Experiment [2] deals with BT-549 breast.
Experiment [3] deals with MDA-MB-435 melanoma.
The test system of experiment [4] is SW-620 colon.
The test system of experiment [5] is MCF7 breast.
Experiment [6] has as its system HCT-116 colon.
The test system of experiment [7] is HCC-2998 colon.
Experiment [8] relates to KM12 colon.

Consider `CC(C)CCC[C@@H](C)[C@H]1CCC2C3=CCC4C(=O)C=CC(=O)C4C3CC[C@@]21C` (stereo partly drawn), for which the growth in experiment [1] is -18.9% (active); in experiment [2] it was -1.63% (active); in experiment [3], 5.05% (active); in experiment [4], -10.1% (active); in experiment [5], 8.65% (active); in experiment [6], -75.5% (active). The growth is 12.4% in experiment [7] and 7.56% (active) in experiment [8].

Consider `O=C(NC1CCOCC1)c1ccc2c(c1)CN(c1ncc(Cc3cccc(-n4cccn4)c3)s1)CC2`, for which the growth was 38.9% in experiment [1]; 31.1% in experiment [2]; 76.3% in experiment [3]; 107% in experiment [4]; 56.9% in experiment [5]; 47.6% in experiment [6]. The figures for the growth in experiment [7] and in experiment [8] were 77% and 84.9%, respectively.

For the compound `COc1ccc(-n2sc(=O)n(Cc3ccc(COC(=O)C(C)c4ccc(CC(C)C)cc4)cc3)c2=O)cc1` (stereo not drawn), the growth in experiment [1] is 10.6%; in experiment [2], 52.8%; in experiment [3], 22%; in experiment [4], -12.5% (active); in experiment [5], 17.8%; in experiment [6], -31.9% (active). Moreover, the growth in experiment [7] is 83.9%; in experiment [8] it was 85.8%.

With `CCOC(=O)C(=CNc1ccccc1[N+](=O)[O-])C(=O)OCC`, the growth in experiment [1] was 90%; in experiment [2] it was 103%; in experiment [3] it was 111%; in experiment [4] it was 99.5%; in experiment [5], 92.9%; in experiment [6], 100%. Moreover, the figures for the growth in experiment [7] and in experiment [8] were 96.1% and 106%, respectively.

For `O=C(NCCOCCOCCOCCNC(=O)c1cc2c(o1)C(=O)c1ccccc1C2=O)NC12CC3CC(CC(C3)C1)C2`, the growth in experiment [1] is 9.45% (active); in experiment [2], -84.9% (active); in experiment [3], -95.9% (active); in experiment [4], -8.88% (active); in experiment [5], -63.3% (active); in experiment [6] it was 3.1% (active). Further, the growth in experiment [7] is -67.6% (active); in experiment [8] it was -1.07% (active).

For `O[C@H]1CO[C@H]2[C@@H]1OC[C@@H]2Oc1ccc(Nc2nc(Nc3ccc(F)c(Cl)c3)ncc2F)cc1Cl`, the growth in experiment [1] was 110%; in experiment [2], 105%; in experiment [3], 93.1%; in experiment [4], 98.2%; in experiment [5], 88.3%; in experiment [6] it was 105%. Also, the values for the growth in experiment [7] and in experiment [8] were 101% and 108%, respectively.

For the compound `C=C1C(=O)O[C@H]2[C@H]1CC/C(COC(=O)/C=C\C(=O)NCc1ccc(Cn3c(=O)sn(-c4ccc(C#N)cc4)c3=O)cc1)=C\CC[C@@]1(C)O[C@@H]21`, the growth in experiment [1] is -59.9% (active); in experiment [2], -57.5% (active); in experiment [3], -79.6% (active); in experiment [4], -64% (active); in experiment [5], -51.8% (active); in experiment [6], -55.7% (active). The growth in experiment [7] was -79.1% (active); in experiment [8] it was -71.7% (active).

As to `Cc1nc(Nc2ccc(N)cc2)c2ccccc2n1`, the growth in experiment [1] is 101%; in experiment [2], 104%; in experiment [3] it was 64.6%; in experiment [4], 99%; in experiment [5] it was 75.8%; in experiment [6], 95.3%. Moreover, the growth is 104% in experiment [7] and 98.3% in experiment [8].

For `CN1C[C@@H](c2ccc(Cl)cc2)[C@]2(NC(=S)N(c3ccccc3)C2=O)[C@@]12C(=O)NC1C=CC(Br)=C[C@H]12` (stereo partly drawn), the growth was 49.5% in experiment [1]; 56% in experiment [2]; 77.4% in experiment [3]; 85.2% in experiment [4]; 51.3% in experiment [5]; 27.5% in experiment [6]. The growth was 94.9% in experiment [7] and 78.5% in experiment [8].

Take `CCCCCCCCN(CCCCCCCC)C(=N)c1ccnc2ccccc12`: the growth in experiment [1] is -62.9% (active); in experiment [2] it was 66.2%; in experiment [3] it was -82.3% (active); in experiment [4] it was -68.1% (active); in experiment [5] it was -74.6% (active); in experiment [6], -92.3% (active). Besides, the growth in experiment [7] is -84.1% (active); in experiment [8] it was -82.7% (active).

For the compound `CN(C)CCCCNc1ccc(NCCCCN(C)C)c2c1C(=O)c1c(O)ccc(O)c1C2=O`, the growth in experiment [1] is 97.1%; in experiment [2] it was 92%; in experiment [3], 92.7%; in experiment [4] it was -72.6% (active); in experiment [5] it was -81.6% (active); in experiment [6] it was -66.7% (active). For the same compound, the growth in experiment [7] is -86% (active); in experiment [8] it was -89.3% (active).

Take `Cn1nnnc1-c1ccc(N)cc1`: the growth was 87.2% in experiment [1]; 93.4% in experiment [2]; 99.5% in experiment [3]; 104% in experiment [4]; 90.9% in experiment [5]; 84.6% in experiment [6]. Besides, the results for the growth in experiment [7] and in experiment [8] were 100% and 99.4%, respectively.

Take `COc1cc2c(cc1OC)-c1ccc3cc4c(cc3c1N(CCN1CCCC1)C2)OCO4`: the growth is -28.3% (active) in experiment [1]; 21.8% in experiment [2]; 56.4% in experiment [3]; -40.1% (active) in experiment [4]; -6.8% (active) in experiment [5]; -84.5% (active) in experiment [6]. The results for the growth in experiment [7] and in experiment [8] were 15.7% and 16.7%, respectively.

On to `Cc1cc(-c2ccc(N(C)C)cc2)c2sc(=O)[nH]c2n1`, for which the growth is 67.6% in experiment [1]; 74.6% in experiment [2]; 4.12% (active) in experiment [3]; 38.3% in experiment [4]; 28.4% in experiment [5]; 50.1% in experiment [6]. In addition, the growth is 77.5% in experiment [7] and 39% in experiment [8].

For `COc1ccc(-c2nc3sccn3c2/C=C/C(=O)c2c[nH]c3ccccc23)cc1`, the growth in experiment [1] is 56.1%; in experiment [2] it was 59.1%; in experiment [3], 88.9%; in experiment [4] it was 100%; in experiment [5] it was 69.8%; in experiment [6], 69.5%. Moreover, the growth in experiment [7] is 67.4%; in experiment [8] it was 76.8%.

On to `CCN(CC)CC(=O)Nc1cccc(C(=O)OC(C)C)c1`, for which the growth in experiment [1] was 92%; in experiment [2], 66%; in experiment [3], 102%; in experiment [4], 115%; in experiment [5] it was 103%; in experiment [6], 72.8%. The growth in experiment [7] is 99.5%; in experiment [8] it was 105%.
